According to PubChem BioAssay (NCI):
This is part of a sample that, as a whole, favours compounds with a hit. Of some 83,000 tested, about 20% had one in any assay.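 Interpretation: 100, growth as untreated; towards 0, rising growth inhibition; 0, no net growth; 0 to -100, cell death. Compounds scoring below 10 were considered active.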 Unmarked numbers belong to inactive results. Calls of active or inactive are those of the source.

Test system: MDA-MB-468 breast
Experiment: NCI-60 one-dose screen, 48 h (100 = growth as untreated, 0 = no growth, -100 = all killed)
Settings: 10 µM unless noted

SMILES	growth
Cc1cc(O[C@@H]2O[C@@H](C)[C@H](O)[C@@H](O)[C@H]2O)c2c3c(c(O[C@@H]4O[C@@H](C)[C@H](O)[C@@H](O)[C@H]4O)cc2c1)C(=O)c1c(O)cccc1C3=O	67.5%
CCNCCNc1c(C)c(-c2ccc(C(F)(F)F)cc2)c(C#N)c2nc3ccccc3n12	56.1%
O=C(Nc1ccccc1O)c1ccc(CNc2ccnc(C(F)(F)F)c2)cc1	90.7%
OCCNCCCOc1ccc2ncnc(Nc3ccc(Oc4cccc(C(F)(F)F)c4)c(Cl)c3)c2c1	-64.6% (active)
CCc1ccccc1-n1c(N)c(C#N)c(-c2ccc(Cl)cc2)c(C#N)c1=O	98.8%
Cc1ccc(-n2nnc(C3=NCCc4c3[nH]c3ccc(Cl)cc43)c2C)cc1	71.5%
C=C1CC[C@@H]2[C@](C)(CO)[C@H](O)CC[C@@]2(C)[C@@H]1C/C(O)=C1\CCOC1=O	90.8%
NC(=S)N/N=C(/C=C/c1cn(-c2ccccc2)nc1-c1ccc(Cl)cc1)c1cc2ccccc2oc1=O	52.2%
CC1(C)N=C(N)N=C(N)N1c1cccc(CCCCOc2ccccc2)c1	10.1%
C=CCn1c(SCC(=O)Nc2ccc(C(=O)/C=C/c3cc(OC)c(OC)c(OC)c3)cc2)nnc1-c1ccc(OC)cc1	-26.5% (active)
CCCCC(CC)COC(=O)C[N+](C)(C)CCOC(c1ccccc1)c1ccccc1 (stereo unspecified)	-39% (active)
COC(=O)N[C@H]1CCc2c(Cl)c(OC)c(OC)c(OC)c2-c2ccc(SC)c(=O)cc21	-18.8% (active)
C=C1C(=O)O[C@@H]2C[C@@H](C)CCC(=O)[C@](C)(OC(C)=O)C[C@H](OC(=O)/C(C)=C\C)[C@@H]12	32.7%
Fc1ccc(-c2nc(C(Cl)Cl)nc3cc(-c4ccccc4)nn23)cc1	-52.7% (active)
COc1ccc(CN2c3ccccc3Sc3ccccc32)cc1F	-0.673% (active)
CC(Cc1ccco1)C(=O)NC(N)=O (stereo unspecified)	95.7%
CS(=O)(=O)Nc1ccc(-c2nn(-c3ccc(S(C)(=O)=O)cc3)cc2/C=C/C(=O)c2ccc(NC(=O)CO[N+](=O)[O-])cc2)cc1	95%
CC(=O)OC1CC2CCC1(C)C2(C)C (stereo unspecified)	103%
COc1c(C)c2c(c(O)c1C/C=C(\C)CCC(=O)O)C(=O)OC2	37.9%
COc1ccc(C2CC(c3ccccc3)=Nc3ccccc3S2)cc1 (stereo unspecified)	102%
COc1ccccc1N=Nc1c(O)ccc2cc(S(=O)(=O)O)ccc12	111%
